# Screens as filed in PubChem BioAssay.
# FadD28 FP inh: M. tuberculosis FadD28 bisubstrate binding inhibition; FadD28 bisubstrate probe binding, fluorescence polarization; inhibition, % at 12.5 µM; 0.22% of 360,000 active; AID 588549; in the data active means inhibition above about 8.5%, passing the limit was not always enough
# Mtb UGM inh: inhibitors of M. tuberculosis UDP-galactopyranose mutase | P9WIQ1 | purified UGM, fluorescence polarization probe displacement | inhibition, % at 10 µM | 0.06% of 320,000 active | AID 504406; in the data active means inhibition above about 10%, passing the limit was not always enough
# PrPC surface inh: inhibitors of human cell surface prion protein PrPC | P04156 | TR-FRET read-out | inhibition, % at 13.8 µM | 0.43% of 370,000 active | AID 720596; in the data active means inhibition above about 24%; further: 0% = median of the test wells and 100% = reference compound wells
# Rv3671c inh: inhibitors of M. tuberculosis serine protease Rv3671c; inhibition, % at 5.96 µM; P9WHR9; 0.048% of 320,000 active; in the data active means inhibition above about 38%;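 further: extracellular domain of Rv3671c used as enzyme; 0% = enzyme with DMSO and 100% = no enzyme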
# Target sequence (P9WHR9 whole entry, looked up, the tested form may be a part): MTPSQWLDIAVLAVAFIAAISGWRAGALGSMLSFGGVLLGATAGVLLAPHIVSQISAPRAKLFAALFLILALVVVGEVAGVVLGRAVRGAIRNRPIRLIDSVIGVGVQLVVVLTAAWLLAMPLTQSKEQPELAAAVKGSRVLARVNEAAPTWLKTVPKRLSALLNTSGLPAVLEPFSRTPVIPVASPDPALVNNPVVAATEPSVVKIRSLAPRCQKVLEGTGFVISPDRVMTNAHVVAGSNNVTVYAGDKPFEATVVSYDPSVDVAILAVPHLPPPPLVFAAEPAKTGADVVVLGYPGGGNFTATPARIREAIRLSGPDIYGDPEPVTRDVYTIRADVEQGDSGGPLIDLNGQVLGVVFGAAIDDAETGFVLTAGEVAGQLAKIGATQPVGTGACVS
# PriA SSB inh: inhibitors of Klebsiella pneumoniae PriA binding to SSB C-terminal tail; AlphaScreen SSBct-PriA binding, biotinylated peptide; inhibition, % at 33 µM; 0.6% of 430,000 active; AID 1272365; in the data active means inhibition mostly above about 37%, no sharp cut-off; inactive means mostly below about 20%;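 further: plate controls were negative control peptide for no effect and reference peptide for full effect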
# PrP 5UTR inh: inhibition of PrP 5' UTR reporter expression; cell-based PrP 5' UTR mRNA reporter, plate reader; inhibition, % (concentration not given with the values); 0.35% of 340,000 active; in the data active means inhibition above about 52%; further: 0 = median of the neutral control wells
# * marks the source's active call; other numbers are inactive results; · = not tested or not shown; + = active, no number. In the library only some 1.2% were active in any assay of this set; here they are far more common.
SMILES,FadD28 FP inh,Mtb UGM inh,PrPC surface inh,Rv3671c inh,PriA SSB inh,PrP 5UTR inh
CCN(CC(=O)Nc1c(F)cccc1F)C(=O)CN1C(=O)c2ccccc2C1=O,-2,-2,-3,5,10,-14
COCCN1CCCc2ccc(NS(=O)(=O)c3cc(Cl)ccc3C)cc21,·,·,·,·,57*,·
O=C(CSc1nccn1-c1ccccc1)N1CCCc2ccccc21,·,·,·,·,72*,·
Cc1cccc(-n2ccnc2SCC(=O)Nc2ccc([N+](=O)[O-])cc2)c1C,·,·,·,·,51*,·
CC(=O)NC(c1ccco1)c1ccc2cccnc2c1O (centres undefined),1,2,·,9,85,18
O=C(N/N=C/c1cccc2cccnc12)c1ccncc1,·,·,·,·,+,·
COC(=O)CCC(=O)OC1(C)C(=O)C2=COC(c3ccc(OC)cc3)=CC2=C(Br)C1=O (centres undefined),·,-2,·,1,-9,·
O=C(O)c1ccc2nc(-c3ccco3)c(-c3ccco3)nc2c1,13*,·,-17,·,-4,-79
CCS(=O)(=O)c1ccccc1C(=O)Nc1nc(-c2ccc3c(c2)OCO3)cs1,·,·,·,·,27,·
COc1ccc(NC(=S)N/N=C2\CC(C)(C)Oc3ccc(OC)cc32)cc1,-2,0,11,-1,·,-5
O=C(c1ccsc1)N1CCC(Oc2ccc(C(F)(F)F)cn2)CC1,·,·,·,·,-2,·
CC1(OC(=O)c2cnc3ccccc3n2)C(=O)C=C2C=C(C3CC3)OC=C2C1=O (centres undefined),·,5,·,38*,·,·
CCCc1cc(=O)oc2cc(C)cc(OCc3nn[nH]n3)c12,-1,-1,7,4,-25,-13
CCCN(CCC)CCCNC(=O)C1c2cc(OC)c(OC)cc2C(=O)N(C)C1c1cccs1 (centres undefined),-2,0,-2,5,-7,3
Clc1ccc(OCc2nc(-c3ccccn3)n[nH]2)cc1,-2,8,12,10,64*,0
Cc1ccc(NC(=S)NN=Cc2ccc([N+](=O)[O-])s2)cc1,·,·,·,·,62*,·
CCN(CC)C(=O)CC(c1ccc(N(C)C)cc1)c1c(OC)cc(OC)c2c(-c3ccccc3)cc(=O)oc12 (centres undefined),-1,1,-2,6,48*,-13
Cc1cccc(CC(=O)NC[C@@](O)(c2ccccc2)C(F)(F)F)c1,·,·,·,·,-11,·
O=C(NCCn1ccnc1-c1ncccn1)c1ccc(S(=O)(=O)N2CCOCC2)cc1,·,·,·,·,92*,·
O=C(O)c1cc(Br)ccn1,0,0,5,0,100*,-26
CCN(CC)c1ccc2cc3ccc(N)cc3[n+](-c3ccccc3)c2c1,·,·,·,·,117*,·
Cc1csc(C(=O)NCc2nn(CCN3CCCC3)c(=O)c3ccccc23)c1,·,·,·,·,45*,·
O=C(NCCCn1ccnc1)Nc1ccc(F)c(Cl)c1,·,·,·,·,43,·
CC1CCC2C(=O)N(c3ccc(NC4CCN(Cc5ccccc5)CC4)c([N+](=O)[O-])c3)C(=O)C2C1 (centres undefined),1,0,-21,-4,43*,7
NS(=O)(=O)c1ccc(CNC(=O)C(Cc2ccccc2)NS(=O)(=O)c2ccccc2F)cc1 (centres undefined),16*,-4,7,-1,-4,-10
SMILES,FadD28 FP inh,Mtb UGM inh,PrPC surface inh,Rv3671c inh,PriA SSB inh,PrP 5UTR inh
CCCc1nnsc1C(=O)NCC1CCN(C(=O)c2ccncc2)CC1,·,·,·,·,-12,·
COc1cc(OC)cc(C(=O)N2CCN(c3nccn3-c3cccc(Cl)c3)CC2)c1,·,·,·,·,40*,·
COc1ccccc1N1CCN(C(=O)c2csc(Nc3ccccc3)n2)CC1,·,·,·,·,24*,·
CCCn1nc([N+](=O)[O-])c(C(C#N)c2nc3ccccc3o2)c(Cl)c1=O (centres undefined),15*,4,-34,14,22,-9
COc1ccccc1NC(=O)N1CCC2(CC1)NC(=O)c1cccc(Cl)c1N2,·,·,·,·,-5,·
O=C(Nc1nncs1)c1cc(Cl)ccn1,·,·,·,·,124*,·
Cn1cc(C(O)CN)c2ccccc21 (centres undefined),·,·,·,·,-15,·
Cc1cc(N=Nc2ccc(Cl)cc2)cc(CN2CCCC2)c1O,0,-1,2,9,72*,-26
CCN(CCCNC(=O)CC(C(=O)N1CCc2ccccc21)n1ccnc1)c1cccc(C)c1 (centres undefined),-1,-3,-8,0,47*,-6
Fc1ccc(NC(=S)N2CCCc3ccccc32)cc1,-4,2,-2,9,41*,-21
COc1ccc(S(=O)(=O)N2CCN(c3cccc(Cl)c3)CC2)cc1[N+](=O)[O-],·,·,·,·,23,·
Cc1nnc(SCSc2nnc(C)s2)s1,0,-3,-2,5,-9,-23
O=C(OCc1ccccc1)N1CCCC(Cc2nc(-c3cnccn3)no2)C1 (centres undefined),·,·,·,·,-21,·
COc1ccc(C)c2sc(N(CCCN3CCOCC3)C(=O)c3cc(C)on3)nc12,·,·,·,·,1,·
Cn1nc([N+](=O)[O-])c(C(C#N)c2ccccn2)c(Cl)c1=O (centres undefined),1,-2,-8,-7,-1,9
COc1ccc(OC)c(NC(=O)CSc2ncnc3sc(C)cc23)c1,14*,·,-4,·,-17,-1
OCC1OC(n2ccc3c2ncn2ncnc32)C(O)C1O (centres undefined),0,·,-6,·,·,·
CNC(=O)CS(=O)(=O)C1CCN(C(=O)Cn2cnc3ccccc32)CC1,·,·,·,·,-14,·
CN(C)S(=O)(=O)N1CCc2nc(NC(=O)Nc3cccc(C(F)(F)F)c3)sc2C1,·,·,·,·,-3,·
COc1ccc(OC)c2sc(N3CCN(C(=O)c4ccc5c(c4)CCCC5)CC3)nc12,·,·,·,·,29*,·
Cc1cc(C(=O)Nc2nc(C(=O)NCCc3ccc(Cl)cc3)co2)no1,·,·,·,·,1,·
COc1ccc(C2=NN(c3ccc(C(=O)O)cc3)C(c3ccc(OC)c(OC)c3)C2)cc1 (centres undefined),37*,0,-3,17,-13,3
COc1ccc(C2=CC3=C(Br)C(=O)C(C)(OC(=O)C4CCCC4)C(=O)C3=CO2)cc1 (centres undefined),11*,-3,·,-2,2,-20
Brc1cc2cccnc2c2ncccc12,·,·,·,·,151*,·
O=C(CSc1cccc2cccnc12)n1c2ccccc2c2ccccc21,·,·,·,·,73*,·
SMILES,FadD28 FP inh,Mtb UGM inh,PrPC surface inh,Rv3671c inh,PriA SSB inh,PrP 5UTR inh
Cc1cccc[n+]1C1C(c2ccccc2)C(C#N)=C(C(=C=[N-])C#N)NC1(O)C1CC1 (centres undefined),6,4,·,-4,36,-18
O=C(Cn1nnn(-c2ccc(NC(=O)[C@@H]3CC=CCC3)cc2)c1=O)NCc1ccco1,·,·,·,·,-13,·
NC(=O)c1ccnc2c(O)cccc12,-5,0,-8,4,41*,-5
S=C(NC1Cc2ccccc2C1)N1CCN(c2ccc(Cl)c(Cl)c2)CC1,·,·,·,·,5,·
O=c1oc2c3c4c(cc2s1)CCCN4CCC3,0,0,-8,-11,52*,-27
COc1cc(/C=C(\C#N)c2nc3ccc(C)cc3[nH]2)cc([N+](=O)[O-])c1O,30*,·,-3,·,25,-52
